# Source: PubChem (National Center for Advancing Translational Sciences (NCATS))
# Most compounds without a hit are left out; they make up all but 1% or so of the library.
# RXFP1 agonist: activates the human relaxin receptor RXFP1 | Q9HBX9 | Potency, µM (doses to about 57.5 µM), hits mostly activators | AID 2676 | HEK293T-RXFP1 cAMP TR-FRET, 30 min; response scale: percent of porcine relaxin response, buffer zero | 370,000 compounds, 0.3% hits; active = well fitted activation curve with a large enough effect; inconclusive = small, poorly fitted or top-dose-only effect; also: nearly all actives have a fitted effect of over 60% in size
# Target sequence (Q9HBX9 whole entry, looked up): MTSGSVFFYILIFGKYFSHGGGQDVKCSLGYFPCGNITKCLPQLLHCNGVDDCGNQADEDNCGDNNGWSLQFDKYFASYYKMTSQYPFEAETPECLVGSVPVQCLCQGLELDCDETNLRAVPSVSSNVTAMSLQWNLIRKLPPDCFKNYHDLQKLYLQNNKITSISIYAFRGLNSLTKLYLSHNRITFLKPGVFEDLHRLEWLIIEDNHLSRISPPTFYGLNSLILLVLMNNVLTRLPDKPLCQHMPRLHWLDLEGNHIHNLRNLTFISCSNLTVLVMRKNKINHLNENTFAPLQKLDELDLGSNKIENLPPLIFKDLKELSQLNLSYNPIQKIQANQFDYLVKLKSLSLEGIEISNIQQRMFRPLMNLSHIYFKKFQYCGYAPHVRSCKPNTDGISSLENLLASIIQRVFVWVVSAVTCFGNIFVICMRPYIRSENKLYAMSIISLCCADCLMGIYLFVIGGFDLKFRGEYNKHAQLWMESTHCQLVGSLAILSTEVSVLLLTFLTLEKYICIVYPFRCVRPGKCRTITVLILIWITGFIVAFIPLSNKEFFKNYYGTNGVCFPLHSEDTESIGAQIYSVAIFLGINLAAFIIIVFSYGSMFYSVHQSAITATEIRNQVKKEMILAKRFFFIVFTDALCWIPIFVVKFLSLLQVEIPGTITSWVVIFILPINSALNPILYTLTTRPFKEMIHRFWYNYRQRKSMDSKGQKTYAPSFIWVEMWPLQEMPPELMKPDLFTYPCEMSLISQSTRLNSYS
#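 HEK293 cells stably expressing RXFP1, treated 30 min at 37C with compounds plus PDE4 inhibitor Ro 20174; cAMP measured by HTRF TR-FRET. Normalized to buffer and 29 nM porcine relaxin; EC50 by Hill fit.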
# gsp agonist: agonists of gsp mutant (McCune-Albright syndrome). AID 624287. Potency, µM (series often up to 76.9 µM), actives largely listed as activators. gsp mutant cells, cAMP HTRF, 30 min. 340,000 compounds, 0.13% hits; active = well fitted activation curve with a large enough effect; inconclusive = small, poorly fitted or top-dose-only effect, or another doubt; inactive = no such curve, though single readings can be large or run the other way; cell line not stated here;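 also: phosphodiesterase inhibitor Ro 20-1724 added with compounds to block cAMP breakdown; nearly all actives have a fitted effect of over 60% in size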
#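 Cells stably selected in G418 were plated at 2000/well, grown 16-24 hr, then given compounds in DMSO with the PDE inhibitor […] (300 uM solution added) for 30 min at 37C; cAMP was read by HTRF.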
# gsp antagonist: antagonists of gsp mutant (McCune-Albright syndrome); 340,000 compounds, 0.4% hits; gsp-mutant cells, cAMP HTRF, 30 min; Potency, µM (highest dose often 76.9 µM), most hits filed as inhibitors; calls by dose curve; cell line not stated here;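 also: intracellular cAMP measured with PDE inhibitor Ro 20-1724 present during compound exposure; nearly all actives have a fitted effect of over 65% in size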
#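 HTRF cAMP read-out (cAMP-d2 plus anti-cAMP antibody-K in lysis buffer, 30 min RT). Before lysis, cells are exposed to compounds with […] for 30 min at 37C in DPBS containing Ca/Mg, BSA and Tween 20.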
# TSHR antagonist: human thyrotropin receptor antagonism | TSHR-expressing cells, TSH-stimulated cAMP HTRF, 2 h; active compounds read low | AID 504810 | activity change, negative = inhibition, % at 11.5 µM | P16473 | 330,000 compounds, 0.2% hits;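 active = activity change below a set negative limit, meaning inhibition stronger than a set level, cut at about -70% in these data; inconclusive = activity change between two set negative limits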
#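 Freshly harvested TSHR cells receive pin-tooled compound, then EC80 TSH at 4nM final. After 2 hours at 37 deg C, antibody in lysis buffer and cAMP-d2 are added; 30 minutes at ambient temperature precede the HTRF read.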
# RXFP1 antag: antagonists of human relaxin receptor RXFP1 | activity change, negative = inhibition, % at 57.5 µM | AID 1259400 | Q9HBX9 | 350,000 compounds, 0.59% hits | HEK293-RXFP1, relaxin-stimulated cAMP HTRF, 30 min; active compounds read low;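 active = activity change of -60% or lower, but not beyond a set lower limit; inconclusive = change between -60% and -40%, or beyond the set limit; inactive = change above -40%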
# A number is an active result; n = inactive; u = inconclusive; x = no result shown; ! = not active in a repeat; [ ] = dose if it differs, or a comment.
SMILES,RXFP1 agonist,gsp agonist,gsp antagonist,TSHR antagonist,RXFP1 antag
Cc1cc(S(=O)(=O)N2CCN(c3ccccn3)CC2)ccc1F,n,u,n,n,n
CCOC(=O)COc1ccc2nsnc2c1Cl,n,n,u,n,n
c1ccc(CC(Nc2ccccn2)c2ccccc2)cc1 (stereo not given),n,n[15.4 µM],n,n,-60.2
COc1cc(C(CC(=O)Nc2ccc(Br)cn2)N2Cc3ccccc3C2=O)cc(OC)c1OC (stereo not given),n,x,x,x,x
Cc1ccc(C(C2C(=O)CC(C)(C)CC2=O)C2C(=O)CC(C)(C)CC2=O)s1,n,n,n,n,-68
O=C(COC(=O)c1c2c(nc3ccccc13)/C(=C\c1ccco1)CC2)NC1CCCC1,x,u,n,x,n
CCOC(=O)C1CCN(S(=O)(=O)c2cccc3nonc23)CC1,n,n,n,n,n
CC[C@H](C)NC(=O)CCCCCn1c(=S)[nH]c2c([nH]c3ccc(OC)cc32)c1=O,n,n,n,n,-79.9
S=c1[nH]nc(-c2cccnc2)n1/N=C/c1ccc(Br)s1,n,n[15.4 µM],u,n,n
O=C(O)c1ccc(CSc2ncn[nH]2)cc1,n,n,n,n,n
CCS(=O)(=O)N1CC(=O)N(c2cccc(C)c2C)C(C)(C(=O)NC2CCCCC2)C1 (stereo not given),n,x,x,x,n
O=C(Nc1cc(S(=O)(=O)N2CCOCC2)ccc1O)c1ccc(S(=O)(=O)N2CCCCC2)cc1,x,n,8.91µM,n,n
Cc1ccc(C)c(NC(=O)Nc2cc3c(cc2N2CCCCC2)n(C)c(=O)n3C)c1,n,x,x,x,n
CCOC(=O)c1ccc(Nc2nnc(C(C)(C)C)c(=O)[nH]2)cc1,n,n,40µM,n,n
CC1(C)CC(=O)C2=C(C1)N1C(=C(C#N)C2c2ccc(Cl)cc2)N=C(N)c2ccccc21 (stereo not given),n,n,35.5µM,n,u
CC(C)N1CCC2(CC1)N=C(c1ccc3c(c1)OCO3)CC(c1cc(Cl)ccc1O)N2 (stereo not given),n,n,n,n,-67
Cc1ccc(S(=O)(=O)NCCC(=O)N2CCN(S(=O)(=O)c3cccc(F)c3)CC2)cc1C,n,n[15.4 µM],n,n,-67
CC(=O)c1ccc(NC(=O)CN2C(=O)CCc3ccccc32)cc1,n,x,x,x,n
OCCCNc1cc(-c2ccccc2)nc2cc(-c3ccc(F)cc3)nn12,n,n,35.5µM,n,n
CCOC(=O)c1c(C)n(-c2ccc(C)cc2)c2ccc(OCC(O)CN3CCN(C)CC3)cc12 (stereo not given),n,n,n,n,-86.1
CC(=O)N(c1ccccc1C)C1CCCC1,n,n[15.4 µM],n,n,n
Cc1cc(C)c(O)c(CN(C)Cc2cc(Cl)cc(Cl)c2O)c1,x,n,n,x,n
CN(C(=O)CSc1cn(CC(=O)N2CCCC2)c2ccccc12)c1ccccc1,n,x,x,x,n
Cc1onc(-c2ccc(Cl)cc2Cl)c1-c1csc(N/N=C/c2ccccc2Cl)n1,n,n,n,n,-69.0
O=C(Cn1c2c(c(=O)n3ncnc13)CCC2)N/N=C/c1ccc(Cl)cc1,n,n,n,n,n
SMILES,RXFP1 agonist,gsp agonist,gsp antagonist,TSHR antagonist,RXFP1 antag
Cc1ccc(NC(=O)CCc2nnc3ccc(NCc4ccco4)nn23)nc1,n,n,n,-96,n
Clc1ccc(C(c2ccccc2Cl)C(Cl)Cl)cc1 (stereo not given),n,x,n,n,-74.4
CCCCN1C(=O)C2C(c3ccc(OC)cc3O)NC(CC(C)C)(C(=O)O)C2C1=O (stereo not given),n,n,8.91µM,n,x
CNC(=O)C1CCC(Cn2c(=O)[nH]c3ccsc3c2=O)CC1 (stereo not given),n,x,x,x,n
O=C(COCc1cc(-c2ccco2)on1)NC1CCCCC1,n,n,n,n,n
COc1ccc(NC(=O)Cc2c(F)cccc2Cl)cc1,n,n,n,n,n
Cc1cccc(NC(=O)CSc2c3c(nc4ccccc24)CCC3)n1,n,u,n,n,n
O=C(c1ccccc1)C(CCC(CN1CCOCC1)C(=O)c1ccccc1)CN1CCOCC1 (stereo not given),n,n,n[15.4 µM],n,-68
O=C(O)Cn1c(=O)n(Cc2ccc(Br)cc2F)c(=O)c2ccc(Cl)cc21,x,x,x,x,n
CCOC(=O)c1ccc(N2C(=O)c3[nH]nc(-c4ccc(C)cc4)c3C2c2cccc(F)c2)cc1 (stereo not given),n,x,x,x,x
CCOc1ccc2nc(NC(=O)C3(C)CC3(Br)Br)sc2c1 (stereo not given),x,n,u,x,-84.5
COc1ccc(NC(=O)c2nnn(CC(=O)Nc3ccccc3OC)c2N)c(OC)c1,n,n,n,n,-102
CCOc1ccc(-c2nc(SCC(=O)NC3CCCC3)c(-c3ccccc3)[nH]2)cc1OC,n,x,x,x,n
COc1ccc(OC)c(NC(=O)c2cccc(N3C(=O)C4C5CCC(C5)C4C3=O)c2)c1 (stereo not given),n,n,u,n,n
Brc1ccc(CSc2ncn[nH]2)cc1,n,n,32µM,n,n
CCOc1ccccc1NC(=O)Cn1c(=O)n(C(C)C)c(=O)c2oc3ccccc3c21,n,x,x,x,n
Cc1c(C)c2c(c(C)c1O)CCC(C)(COc1ccc(CC3SC(=O)NC3=O)cc1)O2 (stereo not given),x,x,x,x,-74.8
COc1cc(NC(=O)C(C)Oc2ccccc2)ccc1NC(=O)COc1ccccc1 (stereo not given),n,n,40µM,n,n
CCOC(=O)c1c(S(=O)(=O)NCC(=O)Nc2cccc(C)c2C)c(C)n(C)c1C,n,n,n,-112,n
CCc1ccc(S(=O)(=O)Nc2cccc(-c3ccc(N4CCOCC4)nn3)c2)cc1,n,x,x,x,n
COc1ccc(CNC(=O)C(C)OC(=O)c2cccs2)cc1 (stereo not given),n,n[15.4 µM],n,-101,n
COc1cc(N2C(=O)C=CC2=O)ccc1N1C(=O)C=CC1=O,x,n,50µM,x,u
CC(CC(=O)N1CCN(c2cccc(Cl)c2)CC1)S(=O)(=O)c1ccc2c(c1)NC(=O)CO2 (stereo not given),n,n,28µM,n,n
Cc1nc2ncnn2c(N2CCN(C(c3ccccc3)c3ccccc3)CC2)c1C,n,n,n,x,-115.6
O=C(CCCSc1ccc(Cl)cc1)Nc1cc(S(=O)(=O)N2CCOCC2)ccc1O,n,n,31.6µM,n,n
COc1ccc2c(c1)CC(C(=O)NCc1ccc(F)cc1)CO2 (stereo not given),n,x,x,x,n
CCOc1cccc(CNc2ccc(O)cc2)c1OCc1ccccc1Cl,n,n,n,n,-89!
CC1CN(Cc2c(O)ccc3c2oc(=O)c2ccccc23)CC(C)O1 (stereo not given),n,28.2µM,n,n,n
Cc1cccc(NC(=O)c2ccccc2O)c1C,n,n,n,n,n
COc1ccc(CCNC(=O)Cn2c(=O)n(-c3ccc(OC)c(OC)c3)c(=O)c3ccccc32)cc1OC,n,x,x,x,x
